Assay outcomes (PubChem BioAssay)
An excerpt weighted towards active compounds, which were near 12% of everything screened.
HP1b chromo inh: inhibitors of HP1-beta chromodomain binding to methylated histone tails; Potency, µM (highest dose often 114 µM), for the others: at the top dose activity change, negative = inhibition, most hits filed as inhibitors; P83916; actives 0.56% (n = 390,000); AlphaScreen HP1-beta / biotin-H3K9me3 peptide binding; also: potency is read from the fitted curve at half-maximal effect; nearly all actives have a fitted effect of over 70% in size
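AlphaScreen: HP1-beta (50 nM) preformed 30 min with biotin-H3(1-18)K9me3 peptide (50 nM) in PBS pH 7.4, 0.01% Tween-20. Compound added for 30 min at RT, then streptavidin donor/nickel chelate acceptor beads (10 ug/mL) for 30 min.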
JMJD2A Tudor: blocks the human JMJD2A Tudor domain; O75164; AlphaScreen JMJD2A-Tudor / H3K4me3 peptide binding; Potency, µM (doses to about 114 µM), inactives show at the top dose activity change, negative = inhibition, usual class: inhibitors; actives 4.4% (n = 390,000); also: potency is read from the fitted curve at half-maximal effect; % is scaled to controls: 0 for no effect and ±100 for the full control effect; nearly all actives have a fitted effect of over 50% in size
PI5P4K alpha inh: PI5P4K alpha (human) kinase inhibition. P48426. PI5P4Kalpha enzyme, ADP-Glo luminescence, 60 min; hits give low values. max response, %. actives 1.2% (n = 330,000); active = max response of -50% or lower; inconclusive = between -30% and -50%; inactive = -30% or higher; also: value at the top dose of about 77 µM; % is scaled to controls: 0 for no effect and ±100 for the full control effect
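Quantitative HTS of the MLSMR library against PI5P4Kalpha with substrate. ATP added last at 5 microM final; room temperature, 60 minutes. Remaining ATP depleted, ADP converted and read as luminescence.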
G9a block: blocks human histone lysine methyltransferase G9a; Potency, µM (top dose mostly 102 µM), inactives show top-dose activity, negative = inhibition, hits mostly inhibitors; AID 504332; actives 8.8% (n = 350,000); G9a H3K9 monomethylation, AlphaScreen, 2 h; also: potency is read from the fitted curve at half-maximal effect; % is scaled to controls: 0 for no effect and ±100 for the full control effect; nearly all actives have a fitted effect of over 75% in size
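Compounds were preincubated with 20 nM G9a for 15 min, after which biotinylated H3K9 peptide (500 nM) and SAM (20 uM) started a 2 h room-temperature reaction. Monomethylated product was quantified by antibody-based AlphaScreen chemiluminescence.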
BAZ2B inh: blocks human BAZ2B; actives 4.4% (n = 360,000); Potency, µM (top dose mostly 114 µM), for the others: top-dose activity change, negative = inhibition, hits mostly inhibitors; AlphaScreen BAZ2B-H3K14Ac peptide displacement; AID 504333; also: potency is read from the fitted curve at half-maximal effect; % is scaled to controls: 0 for no effect and ±100 for the full control effect; nearly all actives have a fitted effect of over 60% in size
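BAZ2B 50 nM plus b-H3(5-23)K14Ac 50 nM, PBS pH 7.4/0.01% Tween-20, 30 min RT; compound added (max 110 uM), 30 min RT; streptavidin donor/Ni-chelate acceptor beads 10 ug/mL final, 20 min dark; AlphaScreen read.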
PLK1 PBD inh: blocks phosphopeptide binding to human PLK1 polo-box domain; Plk1 PBD binding of FITC phosphopeptide, fluorescence polarization; Potency, µM, for the others: max response, negative = inhibition, most hits filed as inhibitors; actives 2.8% (n = 360,000); P53350; also: potency is read from the fitted curve at half-maximal effect; series mostly up to about 57 µM; % is scaled to controls: 0 for no effect and ±100 for the full control effect; nearly all actives have a fitted effect of over 65% in size
Target sequence (P53350 whole entry, looked up, the tested form may be a part): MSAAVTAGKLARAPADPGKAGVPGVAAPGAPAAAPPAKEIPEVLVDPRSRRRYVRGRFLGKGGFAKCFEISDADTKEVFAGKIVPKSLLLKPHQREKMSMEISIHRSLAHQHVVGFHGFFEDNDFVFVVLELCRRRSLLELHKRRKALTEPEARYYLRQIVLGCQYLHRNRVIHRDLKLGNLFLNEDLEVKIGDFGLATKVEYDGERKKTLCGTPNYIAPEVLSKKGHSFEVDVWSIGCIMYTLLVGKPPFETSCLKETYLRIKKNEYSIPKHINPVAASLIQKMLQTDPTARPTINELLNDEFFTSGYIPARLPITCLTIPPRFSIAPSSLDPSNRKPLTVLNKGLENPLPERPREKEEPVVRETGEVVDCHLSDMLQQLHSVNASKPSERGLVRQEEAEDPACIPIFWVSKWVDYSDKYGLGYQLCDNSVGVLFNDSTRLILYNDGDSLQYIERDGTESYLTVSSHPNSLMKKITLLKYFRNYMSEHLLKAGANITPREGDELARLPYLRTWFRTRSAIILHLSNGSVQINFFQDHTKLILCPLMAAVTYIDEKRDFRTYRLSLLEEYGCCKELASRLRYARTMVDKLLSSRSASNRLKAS
* hit, by the source's call; ? = inconclusive; · = no result given; ! = not confirmed by another sample; [ ] = dose if it differs, or a comment. Unless noted, calls follow the shape of the dose curve; as a rule, active = well fitted curve in the direction sought with a large enough effect; inconclusive = small, poorly fitted or top-dose-only effect, or another doubt; inactive = no such curve, though single readings can be large; an effect the other way counts as inactive or inconclusive.

SMILES	HP1b chromo inh	JMJD2A Tudor	PI5P4K alpha inh	G9a block	BAZ2B inh	PLK1 PBD inh
CCC(C(=O)NCCc1c[nH]c2ccc(C)cc12)c1ccccc1 (stereo not drawn)	17%	?	4	-13%	-23%	-16%
COc1ccc(NC(=O)c2c(NC(=O)CCC(=O)O)sc(-c3ccccc3)c2C)cc1	-25%	-19%	-10	5.6µM*	-34%	24µM*
CN(Cc1cnc2nc(N)nc(N)c2n1)c1ccc(C(=O)N[C@@H](CCC(=O)O)C(=O)O)cc1	30%	-6%	-68*!	7.5µM*!	·	-4%
O=C(O)c1ccc2c(c1)[C@@H]1C=CC[C@@H]1[C@H](c1ccccn1)N2	?	6.3µM*	·	·	·	?
COc1cc(-c2nc3ccc4ccccc4c3c3c2CCC3)cc(OC)c1O	?	?	3	79µM*	?	-7%
C[C@@H]1CN([C@@H](C)CO)C(=O)CCCn2nncc2CO[C@@H]1CN(C)S(=O)(=O)c1cccc(F)c1	·	·	-10	·	·	-11%
CN(C)/C=C(\C#N)C(=O)Nc1ccc(F)cc1	6%	-1%	2	28%[0.501 µM]	2%	-14%
CCOc1ccc(S(=O)(=O)N2CCCCC2)c2ccccc12	33%	?	?	41%	6%	3.4µM*
CC(C)c1ccc(C2C(C#N)=C(N)N3C(=C2C#N)Sc2ccccc23)cc1 (stereo not drawn)	·	·	·	35µM*	-10%[57.1 µM]	·
CCOc1ccc(-c2c(=O)n(OCc3ccccn3)c3ccccc3[n+]2[O-])cc1	17%	-5%	0	17%	-9%	-4%
Oc1ccc2ccccc2c1N=Nc1ccccc1F	?	3.5µM*	17	2.2µM*	2.8µM*	-13%
O=C(Oc1ccccc1)N1CCC2(CCCN(c3ccccn3)C2)CC1	·	·	·	-5%[12.7 µM]	·	·
Cc1cccc(N/C=C(\[N+](=O)[O-])S(=O)(=O)c2ccccc2)c1	-4%	?	1	?	?	27µM*
CSc1nc(N)nc2c1ncn2CC(=O)N1CCN(Cc2c(C)cc(C)cc2C)CC1	22%	?	8	·	·	-4%
CCOc1cc(C2C(C(=O)c3ccco3)=C(O)C(=O)N2CCc2ccccc2)ccc1O (stereo not drawn)	41%	?	-1	?	?	-14%
CC1C(=O)N2CCCc3cc(S(=O)(=O)Nc4ccc(Br)cc4F)cc1c32 (stereo not drawn)	14%[57 µM]	-13%	·	2%[59 µM]	7%	·
COc1cccc(N2CCN(C(=O)c3c4c(nc5ccccc35)C(=O)N(C3CCCCC3)C4)CC2)c1	-12%	-36%	·	3%[59 µM]	-26%	·
Cc1cccc2nc(-c3ccccn3)c(Nc3ccccc3)n12	5%	40µM*	·	3%[59 µM]	8.9µM*	·
CC(C)Oc1ccc(CCc2nnc(SC(C)C(=O)O)n2-c2ccccc2)cc1 (stereo not drawn)	26%[57 µM]	56µM*	-5	·	2%	?
C=CCn1c(SCC(=O)Nc2ccccc2-c2ccccc2)nc2cc(C(=O)O)ccc2c1=O	42%	6%	-55*	-4%	-8%	-5%
COc1ccccc1/C=C/C=N/n1c(C2CCCCC2)n[nH]c1=S	?	?	7	3.2µM*	-34%	?
CN(C)c1ccc(C(=O)Nc2nnc(C3=COCCO3)o2)cc1	29%	79µM*	1	-3%	·	4%
O=C(Nc1nnc(-c2ccc(F)cc2)o1)c1ccco1	47%	79µM*	-17	27%[12.7 µM]	50µM*	-1%
Fc1ccc(-c2ncc3ccccn23)cc1	30%	-12%	3	-21%[0.501 µM]	-13%	-9%
O=c1c2ccccc2oc2ccc(NCCCn3ccnc3)cc12	39%	?	-1	·	50µM*	-4%
SMILES	HP1b chromo inh	JMJD2A Tudor	PI5P4K alpha inh	G9a block	BAZ2B inh	PLK1 PBD inh
CC(=O)c1cccc(NC2c3ccccc3C(=O)N2Cc2ccc3c(c2)OCO3)c1 (stereo not drawn)	25%	-17%	-6	?	-2%	-5%
CCCCCC1(C(=O)OCC)CC(CSC(=N)N)OC1=O (stereo not drawn)	4%	-5%	-3	-40%	-8%	30µM*
CC1CCCC(NC(=O)NC(=O)COC(=O)C2=NN(c3ccccc3)C(=O)CC2)C1C (stereo not drawn)	40%	5%	-1	10µM*	3%	3%
O=C(CN1C(=O)C2CC=CCC2C1=O)Nc1nc(-c2ccc(F)c(F)c2)cs1 (stereo not drawn)	34%	-11%	5	·	·	-9%
Brc1ccc(-c2cnco2)cc1	58%	-9%	1	·	11%	7%
O=C(O)c1ccc(/C=N/N2CCN(Cc3cccc4ccccc34)CC2)cc1	-13%	-35%	1	45µM*	-33%	-7%
COc1ccc(C)c2sc(NC(=O)c3ccc(S(=O)(=O)N(C)C)cc3)nc12	32%[57 µM]	-1%	·	7%[59 µM]	7%	·
CCc1c(C)[nH]n(-c2nc(-c3cccc([N+](=O)[O-])c3)cs2)c1=O	-14%	?	-22	0%[59 µM]	-1%	-23%
COc1ccc(OC)c(NC(=O)CCc2c(C)nc3c(c(C)nn3C(C)(C)C)c2C)c1	16%	-26%	·	-3%[59 µM]	-27%	·
O=C(O)c1ccc(CNC(=O)c2ccc(S(=O)(=O)N3CCCCC3)cc2)cc1	33%	-10%	7	23%[12.7 µM]	0%	-1%
CSc1ccc(CN2CCCN(C)CC2)cc1	?	13µM*	0	10µM*	56µM*	0%
CC(C)N(C1=N/C(=C\c2ccco2)C(=O)N1c1ccccc1)C(C)C	8%	-5%	0	?	-4%	-7%
CCOC(=O)C1=C(C)N(c2ccccc2)C(=O)/C1=C\c1ccc(O)c(OC)c1	?	5µM*	-19	3.2µM*	?	?
COc1ccc(NC2c3ccccc3C(=O)N2c2ccccn2)cc1 (stereo not drawn)	5%	-35%	-2	?	56µM*	-4%
COc1ccc(/C=N/N(Cc2ccccc2)c2ccccc2)cc1O	40µM*	10µM*	-6	28µM*	28µM*	17µM*
COc1cccc(C(=O)NC2CCN(CC(=O)Nc3c(C)cc(C)cc3C)CC2)c1	·	·	·	-41%	-2%	·
CCc1ccc(-n2c(=O)c3c4c(sc3n(CC(=O)NC(C)CC)c2=O)CCCC4)cc1 (stereo not drawn)	16%	-10%	·	2%[59 µM]	0%	·
Cc1ccc(-n2nc(CO)c(C(=O)NC(C)CCCc3ccccc3)n2)cc1 (stereo not drawn)	10%	-6%	·	-24%[59 µM]	-2%	·
COc1ccc(NCc2n[nH]nc2-c2ccccc2)cc1Cl	-16%	?	3	?	40µM*	-21%
Nc1ccc(C(=O)N/N=C/c2cn(Cc3ccccc3)c3ccccc23)cc1	-13%	?	-22	-13%	?	-6%
CCC(Sc1nc2ccncc2[nH]1)C(=O)Nc1ccc(F)cc1 (stereo not drawn)	38%	-9%	·	-5%[59 µM]	4%	·
